For some assays here: Measured potencies and affinities stand elsewhere.
Legend:
Parameters in all cases: scale not given: direction of the effect not stated beside the values
[1] = target: Protein translocase subunit SecA (Escherichia coli (strain K12)) (UniProt P10408); experiment: Assay to Identify E. coli SecA ATPase Inhibitors; format: functional; conditions: 30 µM
[2] = target: T1, Ubiquitin-activating enzyme e1, putative (Leishmania donovani (strain BPK282A1)) (UniProt E9BSI1); experiment: Leishmania donovani Ubiquitin Activating Enzyme (LdE1); format: functional; conditions: 30 µM
T1 sequence (whole entry): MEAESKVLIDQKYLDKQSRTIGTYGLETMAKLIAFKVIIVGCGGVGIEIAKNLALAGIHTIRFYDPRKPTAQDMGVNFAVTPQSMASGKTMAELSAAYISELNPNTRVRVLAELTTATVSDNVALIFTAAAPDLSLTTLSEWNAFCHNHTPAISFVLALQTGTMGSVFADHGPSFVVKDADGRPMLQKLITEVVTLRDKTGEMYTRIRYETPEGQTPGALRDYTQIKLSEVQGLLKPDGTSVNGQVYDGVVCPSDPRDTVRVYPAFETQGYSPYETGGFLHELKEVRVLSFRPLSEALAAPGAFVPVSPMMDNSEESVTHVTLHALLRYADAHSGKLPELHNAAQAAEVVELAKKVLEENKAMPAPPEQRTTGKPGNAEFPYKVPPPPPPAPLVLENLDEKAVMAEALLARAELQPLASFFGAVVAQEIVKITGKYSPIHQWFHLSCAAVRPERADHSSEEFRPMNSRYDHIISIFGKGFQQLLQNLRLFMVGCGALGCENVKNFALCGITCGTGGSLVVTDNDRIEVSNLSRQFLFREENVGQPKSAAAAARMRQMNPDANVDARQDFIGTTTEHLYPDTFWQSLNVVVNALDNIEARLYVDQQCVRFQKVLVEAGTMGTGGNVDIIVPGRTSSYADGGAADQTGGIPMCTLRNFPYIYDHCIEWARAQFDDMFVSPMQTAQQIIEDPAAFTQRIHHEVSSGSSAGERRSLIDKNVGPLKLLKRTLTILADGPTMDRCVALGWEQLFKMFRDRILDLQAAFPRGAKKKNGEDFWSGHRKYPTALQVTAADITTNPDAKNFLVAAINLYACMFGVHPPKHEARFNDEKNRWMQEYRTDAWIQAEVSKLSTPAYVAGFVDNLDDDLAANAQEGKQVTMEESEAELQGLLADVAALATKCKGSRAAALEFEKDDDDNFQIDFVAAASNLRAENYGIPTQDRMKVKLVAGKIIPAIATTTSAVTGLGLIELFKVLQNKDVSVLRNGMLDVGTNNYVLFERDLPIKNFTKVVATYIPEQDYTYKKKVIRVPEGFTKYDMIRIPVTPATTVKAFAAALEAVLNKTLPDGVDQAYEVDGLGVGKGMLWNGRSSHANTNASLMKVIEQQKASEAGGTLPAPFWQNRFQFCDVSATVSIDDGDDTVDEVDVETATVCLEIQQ

[3] = target: Sialic acid-binding Ig-like lectin 9 (Homo sapiens) (UniProt Q9Y336); experiment: Hs-Siglec9 ALPHAscreen SOP 20170721; conditions: 10 µM
Sequence of Sialic acid-binding Ig-like lectin 9 (Homo sapiens) (Q9Y336 whole entry): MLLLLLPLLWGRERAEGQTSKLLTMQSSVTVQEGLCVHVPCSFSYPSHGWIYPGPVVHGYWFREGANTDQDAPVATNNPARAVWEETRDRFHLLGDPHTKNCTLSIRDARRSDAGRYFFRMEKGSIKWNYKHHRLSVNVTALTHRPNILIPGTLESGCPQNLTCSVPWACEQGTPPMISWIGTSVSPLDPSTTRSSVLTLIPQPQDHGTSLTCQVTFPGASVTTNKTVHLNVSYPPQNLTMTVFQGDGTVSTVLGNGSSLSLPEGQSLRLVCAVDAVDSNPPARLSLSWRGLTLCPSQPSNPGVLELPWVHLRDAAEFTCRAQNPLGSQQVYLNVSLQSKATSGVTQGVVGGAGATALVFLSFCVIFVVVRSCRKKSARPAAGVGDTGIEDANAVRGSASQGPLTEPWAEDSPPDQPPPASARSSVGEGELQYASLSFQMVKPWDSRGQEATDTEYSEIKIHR

Trypanosoma cruzi = experiment: Trypanosoma cruzi phosphomannomutase and mannose-1-phosphate guanylyltransferase assay; format: functional; conditions: 10 µM
[4] = target: T2, Arginase-2, mitochondrial (Homo sapiens) (UniProt P78540); experiment: in vitro enzyme assay to detect the production of urea directly proportional to the activity of Arginase II; format: functional; conditions: 33.3 µM; further: in the data most compounds retested in dose-response had high values
T2 sequence (whole entry): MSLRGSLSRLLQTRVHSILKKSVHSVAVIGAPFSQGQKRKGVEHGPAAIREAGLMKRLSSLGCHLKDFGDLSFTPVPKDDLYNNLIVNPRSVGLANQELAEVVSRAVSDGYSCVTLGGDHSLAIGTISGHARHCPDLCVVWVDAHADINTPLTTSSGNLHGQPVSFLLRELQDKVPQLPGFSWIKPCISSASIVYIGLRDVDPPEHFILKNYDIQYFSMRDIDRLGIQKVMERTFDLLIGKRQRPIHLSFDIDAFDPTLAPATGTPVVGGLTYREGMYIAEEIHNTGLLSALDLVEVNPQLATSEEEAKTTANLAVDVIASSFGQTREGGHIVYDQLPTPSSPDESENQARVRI

[5] = target: T3, Proteasome subunit beta (Trypanosoma cruzi) (UniProt O96673); experiment: Trypanosoma cruzi proteasome chymotrypsin-like activity (TcProtChymo) assay.; further: in the data most compounds retested in dose-response had high values; format: functional; conditions: 9.37 µM
T3 sequence (whole entry): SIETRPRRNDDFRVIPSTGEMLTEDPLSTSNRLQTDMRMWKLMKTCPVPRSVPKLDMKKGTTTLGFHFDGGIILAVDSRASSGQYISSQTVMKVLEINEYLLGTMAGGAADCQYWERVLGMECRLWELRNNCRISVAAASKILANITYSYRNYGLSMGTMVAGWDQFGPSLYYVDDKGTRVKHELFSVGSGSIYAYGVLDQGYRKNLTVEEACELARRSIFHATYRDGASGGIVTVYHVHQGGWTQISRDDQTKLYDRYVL

Homo sapiens = species: Homo sapiens; experiment: To identify inhibition of the IFN signalling (Jak-Stat) pathway via expression of an eGFP reporter gene under the control of an IFN-stimulated response element (ISRE) containing MxA promoter.; format: functional; conditions: 30 µM
[6] = target: T4, Tyrosyl-tRNA synthetase, putative (Trypanosoma cruzi (strain CL Brener)) (UniProt Q4DSP6); experiment: Trypanosoma cruzi tyrosyl tRNA synthetase (TcYRS) _High Tyrosine SOP; format: functional; conditions: 30 µM; further: in the data most compounds retested in dose-response had high values
T4 sequence (whole entry): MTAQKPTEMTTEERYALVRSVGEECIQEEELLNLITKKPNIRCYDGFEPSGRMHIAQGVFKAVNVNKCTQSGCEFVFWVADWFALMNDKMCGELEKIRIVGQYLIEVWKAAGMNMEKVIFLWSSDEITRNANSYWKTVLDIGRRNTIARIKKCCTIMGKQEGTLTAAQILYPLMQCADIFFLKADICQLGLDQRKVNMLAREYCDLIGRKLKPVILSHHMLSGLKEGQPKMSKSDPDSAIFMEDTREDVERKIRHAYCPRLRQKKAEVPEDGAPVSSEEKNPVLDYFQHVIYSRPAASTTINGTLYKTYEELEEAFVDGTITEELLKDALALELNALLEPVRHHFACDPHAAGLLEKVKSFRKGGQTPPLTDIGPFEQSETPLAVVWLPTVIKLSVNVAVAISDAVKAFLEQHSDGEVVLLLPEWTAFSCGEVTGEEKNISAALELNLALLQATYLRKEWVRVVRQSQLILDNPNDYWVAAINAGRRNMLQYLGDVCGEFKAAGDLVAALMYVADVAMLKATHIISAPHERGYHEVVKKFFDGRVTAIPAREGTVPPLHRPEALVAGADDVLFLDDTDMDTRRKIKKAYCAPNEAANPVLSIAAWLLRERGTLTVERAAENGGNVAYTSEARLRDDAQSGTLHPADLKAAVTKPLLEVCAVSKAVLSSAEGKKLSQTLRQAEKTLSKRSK

[7] = target: T4, Tyrosyl-tRNA synthetase, putative (Trypanosoma cruzi (strain CL Brener)); experiment: Trypanosoma cruzi tyrosyl tRNA synthetase (TcYRS) SOP; format: functional; conditions: 30 µM
[8] = target: Chromo domain-containing protein 1 (Saccharomyces cerevisiae (strain ATCC 204508 / S288c) (Baker's yeast)) (UniProt P32657); experiment: ScCHD-1 Enzyme Inhibition Assay; format: functional; conditions: 30 µM; further: in the data most compounds retested in dose-response had high values
Sequence of Chromo domain-containing protein 1 (Saccharomyces cerevisiae (strain ATCC 204508 / S288c) (Baker's yeast)) (P32657 whole entry, the tested form may be a part): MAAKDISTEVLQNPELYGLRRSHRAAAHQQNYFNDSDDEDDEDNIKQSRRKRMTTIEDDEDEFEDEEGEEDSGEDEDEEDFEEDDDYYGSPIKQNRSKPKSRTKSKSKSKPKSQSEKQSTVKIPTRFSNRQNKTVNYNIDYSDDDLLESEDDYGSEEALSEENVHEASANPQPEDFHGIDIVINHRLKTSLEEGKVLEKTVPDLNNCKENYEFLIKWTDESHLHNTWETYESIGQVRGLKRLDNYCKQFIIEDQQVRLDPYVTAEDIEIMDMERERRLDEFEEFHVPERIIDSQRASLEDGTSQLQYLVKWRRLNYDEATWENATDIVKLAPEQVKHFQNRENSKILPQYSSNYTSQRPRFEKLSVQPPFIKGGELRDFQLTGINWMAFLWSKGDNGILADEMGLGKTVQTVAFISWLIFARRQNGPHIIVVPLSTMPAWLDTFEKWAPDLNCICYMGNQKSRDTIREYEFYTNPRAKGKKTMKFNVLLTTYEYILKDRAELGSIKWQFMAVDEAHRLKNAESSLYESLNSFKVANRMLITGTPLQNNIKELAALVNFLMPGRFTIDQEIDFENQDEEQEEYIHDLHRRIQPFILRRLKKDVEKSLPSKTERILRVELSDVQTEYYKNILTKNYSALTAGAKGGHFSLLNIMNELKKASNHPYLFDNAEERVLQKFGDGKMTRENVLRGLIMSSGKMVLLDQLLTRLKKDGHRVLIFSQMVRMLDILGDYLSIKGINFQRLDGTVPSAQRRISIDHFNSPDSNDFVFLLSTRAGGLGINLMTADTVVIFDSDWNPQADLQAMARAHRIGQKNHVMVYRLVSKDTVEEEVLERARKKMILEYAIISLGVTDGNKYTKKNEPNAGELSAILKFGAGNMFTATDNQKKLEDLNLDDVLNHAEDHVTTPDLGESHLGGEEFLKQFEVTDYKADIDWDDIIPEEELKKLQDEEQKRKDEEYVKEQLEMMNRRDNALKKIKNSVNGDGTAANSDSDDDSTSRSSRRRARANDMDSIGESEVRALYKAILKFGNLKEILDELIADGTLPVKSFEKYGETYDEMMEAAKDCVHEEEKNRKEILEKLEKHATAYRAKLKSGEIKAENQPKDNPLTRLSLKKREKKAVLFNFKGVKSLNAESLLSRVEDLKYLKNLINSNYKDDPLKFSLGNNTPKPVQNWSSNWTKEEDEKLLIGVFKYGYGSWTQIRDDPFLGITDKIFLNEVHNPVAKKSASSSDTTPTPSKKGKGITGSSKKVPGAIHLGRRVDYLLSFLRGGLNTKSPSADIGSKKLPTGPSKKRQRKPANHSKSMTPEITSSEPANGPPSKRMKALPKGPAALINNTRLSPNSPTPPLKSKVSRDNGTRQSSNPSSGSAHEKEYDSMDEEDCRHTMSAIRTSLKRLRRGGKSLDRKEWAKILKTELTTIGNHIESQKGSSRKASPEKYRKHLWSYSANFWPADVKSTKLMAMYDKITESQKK

Sequence of Protein translocase subunit SecA (Escherichia coli (strain K12)) (P10408 whole entry): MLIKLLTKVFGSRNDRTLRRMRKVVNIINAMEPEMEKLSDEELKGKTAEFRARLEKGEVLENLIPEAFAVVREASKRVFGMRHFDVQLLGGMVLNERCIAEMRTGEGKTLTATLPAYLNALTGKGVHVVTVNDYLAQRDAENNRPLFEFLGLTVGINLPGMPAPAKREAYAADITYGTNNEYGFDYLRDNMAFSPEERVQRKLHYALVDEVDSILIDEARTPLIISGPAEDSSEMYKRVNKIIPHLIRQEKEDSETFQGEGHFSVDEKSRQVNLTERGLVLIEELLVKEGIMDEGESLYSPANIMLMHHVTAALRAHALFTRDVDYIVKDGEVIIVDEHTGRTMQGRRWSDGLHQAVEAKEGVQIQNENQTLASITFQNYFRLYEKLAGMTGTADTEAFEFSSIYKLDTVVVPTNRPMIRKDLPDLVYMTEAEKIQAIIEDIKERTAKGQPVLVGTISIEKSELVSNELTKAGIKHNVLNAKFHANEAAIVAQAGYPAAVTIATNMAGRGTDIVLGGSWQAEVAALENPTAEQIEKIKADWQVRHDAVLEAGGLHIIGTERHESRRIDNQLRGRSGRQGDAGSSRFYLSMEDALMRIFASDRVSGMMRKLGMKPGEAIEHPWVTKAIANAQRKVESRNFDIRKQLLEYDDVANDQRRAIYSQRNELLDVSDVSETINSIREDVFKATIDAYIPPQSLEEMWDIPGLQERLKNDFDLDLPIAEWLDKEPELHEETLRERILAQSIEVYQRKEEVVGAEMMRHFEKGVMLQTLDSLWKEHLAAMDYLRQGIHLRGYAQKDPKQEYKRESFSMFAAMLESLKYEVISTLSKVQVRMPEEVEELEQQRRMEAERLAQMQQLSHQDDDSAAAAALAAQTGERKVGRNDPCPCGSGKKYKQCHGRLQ

Compound	Percent Effect [1] [%]	Percent Effect [2] [%]	Percent Effect [3] [%]	Percent Effect (Trypanosoma cruzi) [%]	Percent Effect [4] [%]	Percent Effect [5] [%]	Percent Effect (Homo sapiens) [%]	Percent Effect [6] [%]	Percent Effect [7] [%]	Percent Effect [8] [%]
O=C(c1ccc(F)cc1)N1CCC2(CCCN2CC2CC2)CC1	-2.9	9.09	-6.13	-6.57	5.94	14	11.5	0.966	0	-3.47
CC(NC(=O)CN(C)S(C)(=O)=O)c1nnc2n1CCCCC2 (stereo not given)	1.95	13	1.1	-4.48	-15	17.2	26.4	-0.98	4.71	-8.79
CC(C)NC(=O)C(c1ccccc1)N1CCn2c(nnc2C2CC2)C1 (stereo not given)	-3.99	15.4	-10.1	7.61	-2.87	4.86	4.59	3.35	20.5	-5.56
Cc1ccc([C@@H]2CN(C(=O)c3csc(C)n3)C[C@H]2NC(=O)C2CC2)cc1	-13.4	2.7	0.978	0.097	-0.35	5.99	23.2	3.72	17.1	-2.85
O=C(c1ccnnc1)N1CCC2(CC1)CC(N1CCOCC1)C2	0.141	14.3	-2.15	-2.25	5.48	13.8	22.2	4.83	2.5	-8.83
CCn1cc2c(n1)C(COC)CN(C(=O)COc1ccccc1C)C2 (stereo not given)	-5.08	-3.9	1.02	-5.16	-13.4	11	4.86	2.63	5.13	2.06
c1cnnc(N2CCCC2CNCc2ccsc2)c1 (stereo not given)	-2.09	-5.13	-6.52	10.1	4.1	-8.45	15.3	-0.478	6.02	-2.21
CCc1sc(-c2nnc(CNCCn3cc(C)cn3)o2)cc1C	-2.72	5.2	8.91	-6.34	4.71	1.93	10.2	4.9	7.06	-8.57
Cc1nccn1-c1cccc(C2CCCN2S(=O)(=O)c2cn(C)cn2)n1 (stereo not given)	-6.36	1.33	-0.612	-3.94	-0.885	-0.493	22.4	0	-2.5	-23.4
NC(=O)NC(=O)CCN1CCCN(c2nccs2)CC1	-0.41	10.7	-0.94	-4.02	3.1	9.41	13.6	7.89	10.3	-7.5
Cn1c(CN2CCCC2c2noc(C3CC3)n2)cc(=O)n(C)c1=O (stereo not given)	-8.17	2.67	-1.87	-3.01	-3.99	5.85	13.9	0.526	0	-5.06
CNc1nc2c(s1)C(=O)CN(C(=O)NCc1ccccc1)C2	-2.61	8	-5.95	-8.84	5.32	9.41	15.2	1.58	2.56	-6.84
Cc1cc2c(=O)n3c(nc2s1)CCN(Cc1cnc(C(C)C)nc1)CC3	-1.05	4	-0.31	-7.69	3.98	5.91	28.4	0	5	-25.8
CC[C@H](C)Nc1nccc(-c2cnc3sc(C)c(C)n3c2=O)n1	-6.51	0	0.241	-3.61	-3.55	12.6	15.3	-3.68	-10.3	-9.65

From ChEMBL document CHEMBL3988442, “University of Dundee, Small-Polar-MMV Screening Library” (2021)
